Screening results deposited in PubChem BioAssay by National Center for Advancing Translational Sciences (NCATS).
AmpC inh no detg = AmpC beta-lactamase inhibition without detergent; P00811; AmpC nitrocefin hydrolysis, absorbance 480 nm, 0.0001% Triton; Potency, µM (series often up to 57.1 µM), for inactives: at the highest dose activity change, negative = inhibition, hits mostly inhibitors; 330,000 tested, 0.52% active; AID 485341;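 further: potency means the concentration at half of the fitted maximal effect; plate controls were no compound for no effect and no enzyme for full effect; nearly all actives have a fitted effect of over 20% in size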
Target sequence (P00811 whole entry, looked up): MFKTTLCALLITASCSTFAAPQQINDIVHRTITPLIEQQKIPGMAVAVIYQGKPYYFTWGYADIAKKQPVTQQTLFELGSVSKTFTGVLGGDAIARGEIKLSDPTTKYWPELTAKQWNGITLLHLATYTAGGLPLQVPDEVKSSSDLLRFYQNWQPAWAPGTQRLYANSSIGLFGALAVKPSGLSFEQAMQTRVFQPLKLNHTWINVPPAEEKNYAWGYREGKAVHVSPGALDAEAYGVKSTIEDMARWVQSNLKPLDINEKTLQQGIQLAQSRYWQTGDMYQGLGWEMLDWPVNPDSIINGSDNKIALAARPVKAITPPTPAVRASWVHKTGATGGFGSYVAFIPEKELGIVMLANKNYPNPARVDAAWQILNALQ
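AmpC (5.3 nM in the dispensed reagent) in 20 mM phosphate pH 7.0 with 0.01% (detergent screen) or 0.0001% Triton X-100 was preincubated with compounds for 15 min at room temperature. Nitrocefin was then added from an 800 uM solution, and hydrolysis was followed at 480 nm.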
Shiga toxin inh = blocks Shiga toxin action in Vero cells. Vero cells, Shiga toxin protein synthesis inhibition reporter. inhibition, % at 38.7 µM. 290,000 tested, 9.2% active. AID 2315; in the data active means inhibition mostly above about 28%, no sharp cut-off; inactive means mostly below about 43%; further: 0% is about no effect
AmpC detergent = blocks E. coli AmpC beta-lactamase in detergent assay; P00811; AmpC hydrolysis of nitrocefin, absorbance 480 nm, 0.01% Triton; Potency, µM (doses to about 114 µM), inactives show at the top dose activity change, negative = inhibition, actives largely listed as inhibitors; 370,000 tested, 0.041% active;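 further: potency means the concentration at half of the fitted maximal effect; 0% = no-compound wells and -100% = no-enzyme wells; nearly all actives have a fitted effect of over 25% in size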
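AmpC (5.3 nM in the dispensed reagent) in 20 mM phosphate pH 7.0 with 0.01% (detergent screen) or 0.0001% Triton X-100 was preincubated with compounds for 15 min at room temperature. Nitrocefin was then added from an 800 uM solution, and hydrolysis was followed at 480 nm.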
AMA1-RON2 inh = AMA1-RON2 (P. falciparum) interaction inhibition; AlphaScreen AMA1-biotinylated RON2 peptide binding; Potency, µM (titrated, usually from 58.2 µM), for inactives: at the top dose activity change, negative = inhibition, most hits filed as inhibitors; 360,000 tested, 0.2% active;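 further: potency means the concentration at half of the fitted maximal effect; 0% = vehicle wells and -100% = peptide control; nearly all actives have a fitted effect of over 45% in size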
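AMA1 (3D7) with his tag at 25 nM final met compounds first, then biotinylated RON2 peptide at 25 nM; detection used donor plus acceptor beads, 10 µg/mL apiece, read by AlphaScreen after 30 min at room temperature.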
Cycloheximide cs = affects cycloheximide protein synthesis inhibition readout, counter-screen | cell reporter, cycloheximide protein synthesis inhibition counterscreen | max response, % | 300,000 tested, 12% active; in the data active means max response mostly above about 13%, no sharp cut-off; inactive means mostly below about 14%; further: read at 38.3 µM for the half of the compounds with a filed dose; 0% is about no effect
SARS PLP yeast = blocks SARS-CoV papain-like protease in a yeast assay; Potency, µM (titrated, usually from 32.9 µM), for the others: at the highest dose activity, positive = growth rescue, actives largely listed as activators; 330,000 tested, 0.19% active; AID 485353; S. cerevisiae expressing SARS-CoV PLpro, growth rescue; calls by dose curve; further: potency means the concentration at half of the fitted maximal effect; 0% is about no effect; nearly all actives have a fitted effect of over 55% in size
The depositor's hits bear a star; ? = inconclusive; nt = not tested or not shown; + = active, no number; [ ] = remark or other dose. This is one part of a sample in which hits are shown more often than they occur. Unless noted, the call rests on the fitted dose curve; in most records, active means well fitted curve in the direction sought with a large enough effect; inconclusive means small, poorly fitted or top-dose-only effect, or another doubt; inactive means no such curve, though single readings can be large; an effect the other way counts as inactive or inconclusive.

SMILES | AmpC inh no detg | Shiga toxin inh | AmpC detergent | AMA1-RON2 inh | Cycloheximide cs | SARS PLP yeast
COc1ccc2[nH]c(=O)c(C(c3nnnn3C(C)(C)C)N(Cc3ccco3)CC3CCCO3)cc2c1 (centres undefined) | -5.5% | -9.1 | 3.9% | 3.1% | 8.2 | 7.7%
Cc1cccc(C)c1NC(=O)C(=O)c1cn(C)c2ccccc12 | -7.2% | 26.1 | 2.2% | -3.6% | 10.0 | 0.9%
NC(=O)COC(=O)CNC(=O)c1ccc(Cl)cc1 | -15.7% | -11.7 | -13.5% | -7.0% | -2.6 | 4.1%
CNc1cnn(-c2ccc(C)cc2)c(=O)c1Cl | -19.2% | 81.3* | ? | -1.6% | 40.0* | ?
O=C(Cn1cc(C(F)(F)F)cc(Cl)c1=O)NCc1ccc(Cl)cc1Cl | -24.3% | -6.4 | -6.5% | -10.0% | -2.9 | 12.8%
c1ccc(-c2ccc(-c3cn4c(n3)CCC4)cc2)cc1 | 87.0% | 57.7* | -7.3% | -1.1% | 36.6* | -10.8%
Cc1ccc(NC(=O)c2ocnc2C)cc1Cl | -8.6% | 69.8* | -6.5% | 8.1% | 52.4* | -10.0%
Cc1c(NC(=O)c2ccc(C(C)(C)C)cc2)cccc1[N+](=O)[O-] | -24.4% | 22.6 | -12.6% | -26.9% | 27.1* | -0.1%
Cc1ccc(-c2nc(Nc3cccc(C)c3)sc2CC(=O)O)cc1 | -42.3% | 54.9* | 2.7% | 37.5% | 27.4* | -2.2%
COc1ccccc1N=NC1=C(O)CC(C)(C)CC1=O | -18.6% | + | -10.9% | 15.3% | 22.8* | -12.5%
N#Cc1c(NC(=O)C(=O)NCCCN2CCOCC2)sc2c1CCCC2 | 0.2% | 15.9 | 6.2% | 9.9% | 5.9 | 27.2%
COc1ccc(S(=O)(=O)N2CCN(C(=O)c3ccccn3)CC2)cc1 | -12.9% | nt | -18.1% | 1.7% | nt | -1.0%
Cc1nc2sc(-c3ccccc3)cc2c(=O)n1N | -6.3% | 56.4* | 3.0% | 38.0% | 44.3* | -0.3%
Cc1c(C(=O)O)c(-c2ccccc2)nn1-c1ccccc1 | -11.6% | 7.6 | 3.2% | 1.0% | 0.8 | 1.5%
O=C(Nc1c(C(=O)N2CCCCC2)cnn1-c1ccccc1)c1ccccc1 | -1.5% | 13.4 | ? | 10.7% | -2.5 | -3.0%
Cc1cccc(NC(=O)C2Cc3ccccc3O/C2=N\O)c1 (centres undefined) | -13.6% | 63.0* | -0.1% | -8.9% | 27.1* | -0.3%
CCOC(=O)c1sc2nc(NC(=O)C(C)(C)C)sc2c1C | 48.4% | 105.0* | ? | 8.3% | 35.7* | -15.8%
CC(=O)Nc1ccccc1NC(=O)COc1cccc2ccccc12 | -20.2% | -16.1 | -4.3% | -3.3% | 1.2 | -3.7%
CCN1CCN(C(=O)C(C)Nc2cc(Cl)c(OC)cc2OC)CC1 (centres undefined) | -19.1% | 15.4 | -12.2% | 8.7% | -1.7 | 1.5%
Cc1ccc(C=NNc2ccc([N+](=O)[O-])cn2)cc1 | nt | nt | nt | 11.4% | nt | nt
CC(C)C(=O)Nc1cccc(C(=O)Nc2nccs2)c1 | -22.3% | 38.3 | -12.8% | 3.5% | 14.8* | 0.2%
CCN1CCc2c(sc(NC(=O)c3ccc4ccccc4c3)c2C(N)=O)C1 | 139.3% | 28.0 | 3.3% | nt | 19.6* | -0.5%
Cn1cccc1C(=S)N1CCOCC1 | -22.8% | -4.7 | ? | -0.3% | -1.3 | 1.2%
O=C(NCCSCc1c(F)cccc1Cl)c1ccco1 | 3.4% | 119.3 | 10.7% | 3.3% | 29.1* | -20.4%
CN(C)c1cccc(C(=O)NNC(=S)NC2CCCC2)c1 | 1.2%[2.29 µM] | 34.5 | -12.8% | 80.4% | 18.2* | 0.0%
CC(=O)c1c(C)nn(CC(O)COc2ccc3c(c2)CCC3)c1C (centres undefined) | 48.0% | -2.9 | -12.2% | -6.3% | -1.8 | -4.8%
CN1CCN(c2ccccc2NC(=O)c2cc3c(s2)-c2ccccc2OC3)CC1 | 224.4% | -6.6 | -1.5% | 4.8% | -5.6 | -8.8%
